HCMV antiviral: qHTS Assay for inhibitors of the human cytomegalovirus (HCMV). HFF cells, HCMV-luciferase reporter, 72 h; active compounds read low. activity change, negative = inhibition, % at 57.5 µM. actives 4.5% (n = 410,000). AID 1259415, 2018; in the data active = activity change below about -60%; inconclusive = no clear call, values can overlap the other calls; inactive = above about -39%
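Two-dose cell screen: HFF monolayers treated with compounds and infected with luciferase-expressing HCMV at 1 PFU/cell, 72 h at 37C, then lysed for luciferase measurement.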
VACV Venus inh: qHTS for Stage-Specific Inhibitors of Vaccinia Orthopoxvirus: Venus Reporter Primary qHTS; Vaccinia virus Venus reporter expression, fluorescence; Potency, µM (doses to about 36.5 µM), most hits filed as inhibitors; actives 0.46% (n = 330,000); calls by dose curve; tested in A549 cells; note: nearly all actives have a fitted effect of over 30% in size
HCV inh: qHTS Assay for Inhibitors of Hepatitis C Virus (HCV) | Potency, µM (series often up to 41.8 µM), usual class: inhibitors | actives 3.4% (n = 340,000) | Huh7.5.1 HCVcc-Cre infection, luciferase reporter, 44 h | AID 651820, 2012; active = well fitted inhibition curve with a large enough effect; inconclusive = small, poorly fitted or top-dose-only effect, or another doubt; inactive = no such curve, though single readings can be large or run the other way
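1,000 cells/well; 4 h culture; + compound; + HCVcc-Cre (~0.5 moi); 44 h; luciferase substrate, RT 15 min; read 15 sec.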
Lassa entry inh: qHTS for Inhibitors of binding or entry into cells for Lassa Virus | AID 540256, 2011 | actives 1.2% (n = 300,000) | Potency, µM (titrated, usually from 37.9 µM), hits mostly inhibitors | Lassa virus pseudotype entry inhibition, cell reporter; calls by dose curve; tested in HEK293 cells; note: nearly all actives have a fitted effect of over 50% in size
Marburg entry inh: qHTS for inhibitors of binding or entry into cells for Marburg Virus | Marburg virus pseudotyped entry inhibition, cell reporter | Potency, µM (titrated, usually from 37.8 µM), usual class: inhibitors | actives 1.8% (n = 300,000) | AID 540276, 2011; calls by dose curve; tested in HEK293 cells
VACV mCherry inh: qHTS for Stage-Specific Inhibitors of Vaccinia Orthopoxvirus: mCherry Reporter Primary qHTS; Vaccinia virus mCherry reporter infection, fluorescence; Potency, µM (titrated, usually from 36.5 µM), usual class: inhibitors; actives 0.63% (n = 310,000); calls by dose curve; tested in A549 cells; note: nearly all actives have a fitted effect of over 35% in size
Hits are given with their value. Compounds with a hit are over-represented: about 7.8% of the library has one in this group of screens.

How did COc1cc(/C=C(/C#N)c2ccc(C)cc2)ccc1Oc1ccc([N+](=O)[O-])cn1 do in these assays?
HCMV antiviral: inactive; VACV Venus inh: inactive; HCV inh: 10µM; Lassa entry inh: inactive; Marburg entry inh: inactive; VACV mCherry inh: inactive

What do the screens show for `COc1cccc(NC(=O)c2ccc3nc(Cc4ccccc4)oc3c2)c1`?
HCMV antiviral: -93.7; VACV Venus inh: inactive; Lassa entry inh: inactive; VACV mCherry inh: inactive

What do the screens show for `Cc1cc(C)c(S(=O)(=O)ON2C(=O)c3ccccc3C2=O)cc1C`?
HCMV antiviral: -81; VACV Venus inh: inactive; HCV inh: inactive; Lassa entry inh: inactive; Marburg entry inh: inconclusive; VACV mCherry inh: inactive

How did CC(=O)c1ccc(NC(=O)CSc2nc(=O)n(Cc3ccccn3)c3c2CCC3)cc1 do in these assays?
HCMV antiviral: inactive; VACV Venus inh: inactive; Lassa entry inh: inactive; VACV mCherry inh: inactive

Results for COC(=O)C1=CN(c2ccc(OC)cc2)C(N)=C(C#N)C1c1cccc2ccccc12 (stereo not given) ?
HCMV antiviral: inconclusive; VACV Venus inh: inactive; VACV mCherry inh: inconclusive

Results for Cc1ccccc1C(=O)Nc1ccc(-c2nc3ccc(C(=O)c4ccccc4)cc3[nH]2)cc1 ?
HCMV antiviral: inconclusive; VACV Venus inh: inconclusive; HCV inh: 11µM; Lassa entry inh: inconclusive; Marburg entry inh: inconclusive

What do the screens show for `O=C(CSc1nccn1Cc1ccc(Cl)cc1)Nc1ccc2c(c1)OCO2`?
HCMV antiviral: inactive; VACV Venus inh: inactive; Lassa entry inh: inactive; VACV mCherry inh: inactive

How did O=C(CS(=O)c1ccc(F)cc1)Nc1ccccc1Cl (stereo not given) do in these assays?
HCMV antiviral: -77; VACV Venus inh: inactive; HCV inh: inactive; Lassa entry inh: inactive; Marburg entry inh: inactive; VACV mCherry inh: inactive

What do the screens show for `COC(=O)c1cc(Sc2c(Cl)cccc2Cl)ccn1`?
HCMV antiviral: inactive; VACV Venus inh: inactive; HCV inh: inactive; Lassa entry inh: inactive; Marburg entry inh: 11µM; VACV mCherry inh: inactive

What do the screens show for `Cc1ccc(-n2nnnc2Sc2nc([N+](=O)[O-])nn2C)cc1C`?
HCMV antiviral: inactive; VACV Venus inh: inactive; HCV inh: inactive; Lassa entry inh: inactive; Marburg entry inh: inactive; VACV mCherry inh: inactive

Results for O=C(NCCc1ccc(Cl)cc1)c1ccc2nc(Cc3ccccc3)oc2c1 ?
HCMV antiviral: inactive; VACV Venus inh: inactive; Lassa entry inh: inconclusive; VACV mCherry inh: inactive

How did COC(=O)[C@]12CCCCC=C1N(Cc1ccc(Cl)cc1Cl)C(=O)[C@H](CC(=O)NCc1ccccc1)C2 do in these assays?
HCMV antiviral: inactive; VACV Venus inh: inactive; VACV mCherry inh: inactive

Results for COCCN1CCN(C(=O)C2CCC(=O)N(CCc3ccc(Cl)cc3)C2)CC1 (stereo not given) ?
HCMV antiviral: inactive; VACV Venus inh: inactive; Lassa entry inh: inactive; Marburg entry inh: inactive; VACV mCherry inh: inactive

How did NS(=O)(=O)c1ccc(CCNc2nc(CN3CCCCC3)nc3sc4c(c23)CCC4)cc1 do in these assays?
HCMV antiviral: inactive; HCV inh: inconclusive; Lassa entry inh: inactive; Marburg entry inh: 21µM

Results for O=C(COc1ccccc1[N+](=O)[O-])Nc1ccc2oc(=O)ccc2c1 ?
HCMV antiviral: inactive; HCV inh: inactive

What do the screens show for `O=C1C=CC(=C(c2ccc(O)cc2)c2ccc(O)cc2)C=C1`?
HCMV antiviral: -100; VACV Venus inh: inactive; HCV inh: 10µM; VACV mCherry inh: inactive

Results for CCN(CC)CCNC(=O)c1ccc(NC(=O)c2cccc(S(=O)(=O)N3c4ccccc4CC3C)c2)cc1 (stereo not given) ?
HCMV antiviral: inactive; HCV inh: 11.2µM

How did CCCCCCn1c(SCC(=O)Nc2cc(C)on2)nc2ccccc2c1=O do in these assays?
HCMV antiviral: -62.9; HCV inh: inconclusive; Lassa entry inh: inconclusive; Marburg entry inh: inconclusive

What do the screens show for `O=c1oc2ccccc2n1CCCOc1ccccc1Cl`?
HCMV antiviral: inactive; VACV Venus inh: inactive; Lassa entry inh: inconclusive; Marburg entry inh: inactive; VACV mCherry inh: inactive

From PubChem BioAssay
